Test results taken from PubChem BioAssay.
Potency and affinity values are given separately. Results filed as inconclusive are left out. Calls of active or inactive are those of the source. Unless noted, the rule behind the calls is not given here.

What was measured:
[1] = RMG-1 ovarian cancer cell viability loss – cherry-pick, dose response (AID 687029;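 active = signal drop whose fitted half-maximal concentration is at most twice the top valid dose, in every test run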;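 note: cells exposed to compound for 96 hours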)
[2] = IOSE-T80 viability loss, PAX8-independent line – cell-based, cherry-pick, selectivity assay for PAX8 inhibitor project, dose response (AID 687032;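 active = fitted half-maximal concentration for viability loss no higher than twice the top valid dose, in every repeat run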;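 note: cells exposed to compound for 96 h before reading; 0% = neutral control wells and -100% = 2 µM mitoxantrone kill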)
[3] = CMV-driven luciferase expression suppression in HEK293 – cell-based, luminescence, dry powder, counter-screen for Pax8 inhibitor project, dose response (AID 743020;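 active = signal-lowering compounds whose fitted half-maximal concentration is at or below twice the top tested dose in every run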;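 note: HEK293 cells stably expressing the CMV luciferase reporter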)
[4] = general cell-killing toxicity readout – plate reader, dry powder samples, cytotoxicity control for PAX8 inhibitor project, dose response (AID 743021)
[5] = IGROV1 cell killing – plate reader, dry powder samples, PAX8 inhibitor project, dose response (AID 743043);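 note: more negative means fewer viable cells or more cytotoxicity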
[6] = OVCAR-3 cell viability loss – plate reader, dry powder samples, PAX8 inhibitor project, dose response (AID 743044); conditions: max activity: at 35 µM, active compounds read low unless noted
[7] = toxicity toward immortalized ovarian surface epithelium – cell-based, plate reader, dry powder samples, cytotoxicity control for PAX8 inhibitor project, dose response (AID 743045);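 note: 0% = neutral control median and -100% = positive control median; more negative values mean more cell killing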
[8] = A2780 cell killing – plate reader, dry powder samples, cytotoxicity control, dose response (AID 743046);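 note: 0% = neutral control wells and -100% = cytotoxic reference compound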
[9] = OVCAR8 cell viability loss – plate reader, dry powder samples, PAX8 project, dose response (AID 743197)

Measured: max activity

COc1ccccc1C#Cc1ccc2c(c1)O[C@H](CN(C)Cc1cccnc1)[C@H](C)CN([C@H](C)CO)S2(=O)=O
inactive: [1] | [2] | [3] | [4] | [5] | [6] -36.9% | [7] | [8]

C[C@@H]1CCCCO[C@H](CN(C)Cc2ccc(Cl)c(Cl)c2)[C@H](C)CN([C@@H](C)CO)C(=O)c2cc(NC(=O)Nc3ccc(F)cc3)ccc2O1
inactive: [1] | [2] | [3] | [4] | [5] | [6] 22.7% [at 8 µM, active compounds read low] | [7] | [8]

C[C@H](O)C#Cc1ccc2c(c1)O[C@@H](CN(C)Cc1ccc(-c3ccccc3)cc1)[C@@H](C)CN([C@@H](C)CO)S2(=O)=O
inactive: [1] | [2] | [3] | [4] | [5] | [6] -22.5% | [7] | [8]

CNC[C@@H]1Oc2cc(C#CC3CCCCC3)ccc2S(=O)(=O)N([C@@H](C)CO)C[C@@H]1C
inactive: [1] | [2] | [3] | [4] | [5] | [6] 17.9% [at 0.26 µM, active compounds read low] | [7] | [8] | [9]

C[C@@H]1CN([C@@H](C)CO)C(=O)c2c(c3ccccc3n2C)-c2ccccc2CO[C@H]1CN(C)S(=O)(=O)c1ccccc1F
inactive: [1] | [2] | [3] | [4] | [5] | [6] -17.2% [at 18 µM, active compounds read low] | [7] | [8]

COc1cccc(-c2ccc3c(c2)[C@@H]2[C@@H](CCN2C(=O)NC2CCCCC2)[C@H](CO)N3C)c1
inactive: [1] | [2] | [3] | [4] | [5] | [6] -16.7% [at 2.1 µM, active compounds read low] | [7] | [8] | [9]

C[C@@H]1CCCCO[C@H](CN(C)C(=O)Nc2ccc(F)cc2)[C@@H](C)CN([C@@H](C)CO)C(=O)c2cc(NC(=O)Nc3ccc(C(F)(F)F)cc3)ccc2O1
inactive: [1] | [2] | [3] | [4] | [5] | [6] 19.8% [at 0.26 µM, active compounds read low] | [7] | [8] | [9]

C[C@H](CO)N1C[C@H](C)[C@H](CN(C)S(=O)(=O)c2ccc(F)cc2)OCCCC[C@H](C)Oc2ccc(NC(=O)Nc3ccc(F)cc3)cc2C1=O
inactive: [1] | [2] | [3] | [4] | [5] | [6] -19% [at 16 µM, active compounds read low] | [7] | [8]

C[C@@H]1CCCCO[C@@H](CN(C)C(=O)Nc2ccc(C(F)(F)F)cc2)[C@H](C)CN([C@H](C)CO)C(=O)c2cc(NS(=O)(=O)c3ccccc3)ccc2O1
inactive: [1] | [2] | [3] | [4] | [5] | [6] 50.6% [at 8 µM, active compounds read low] | [7] | [8]

C[C@@H]1CCCCO[C@H](CN(C)C(=O)Nc2ccc(C(F)(F)F)cc2)[C@@H](C)CN([C@@H](C)CO)C(=O)c2cc(NS(=O)(=O)c3cccs3)ccc2O1
inactive: [1] | [2] | [3] | [4] | [5] | [6] -19.5% [at 4.2 µM, active compounds read low] | [7] | [8] | [9]

C[C@@H]1CCCCO[C@H](CN(C)Cc2ccc(C(F)(F)F)cc2)[C@H](C)CN([C@@H](C)CO)C(=O)c2cc(NC(=O)Nc3ccc(F)cc3)ccc2O1
inactive: [1] | [2] | [3] | [4] | [5] | [6] -17.3% | [7] | [8] | [9]

C[C@H]1CN([C@@H](C)CO)C(=O)CCCn2nncc2CO[C@@H]1CN(C)C(=O)Nc1ccc(-c2cccs2)cc1
inactive: [1] | [2] | [3] | [4] | [5] | [6] -29.9% | [7] | [8] | [9]

C[C@@H]1CCCCO[C@H](CN(C)S(=O)(=O)c2ccc(Cl)cc2)[C@@H](C)CN([C@@H](C)CO)C(=O)c2cc(NC(=O)Nc3ccc(C(F)(F)F)cc3)ccc2O1
inactive: [1] | [2] | [3] | [4] | [5] | [6] 9.63% [at 2.1 µM, active compounds read low] | [7] | [8] | [9]

C[C@H](CO)N1C[C@H](C)[C@H](CN(C)Cc2ccc3c(c2)OCO3)OCCCC[C@H](C)Oc2ccc(NS(=O)(=O)c3ccc(Cl)cc3)cc2C1=O
inactive: [1] | [2] | [3] | [4] | [5] | [6] 2.84% | [7] | [8] | [9]

O=C(C[C@H]1C[C@@H]2c3cc(NS(=O)(=O)c4ccc(F)cc4)ccc3O[C@@H]2[C@@H](CO)O1)NCc1ccc(-c2ccccc2)cc1
inactive: [1] | [2] | [3] | [4] | [5] | [6] -28.3% | [7] | [8]

Cc1ccc(S(=O)(=O)Nc2cccc3c2O[C@@H](CN(C)C(=O)Nc2ccc(C(F)(F)F)cc2)[C@@H](C)CN([C@H](C)CO)C3=O)cc1
inactive: [1] | [2] | [3] | [4] | [5] | [6] 25% [at 2.1 µM, active compounds read low] | [7] | [8] | [9]

C[C@H](CO)N1C[C@H](C)[C@H](CN(C)C(=O)Nc2ccc(-c3cccs3)cc2)OCc2cnnn2CCCC1=O
inactive: [1] | [2] | [3] | [4] | [5] | [6] -11.7% | [7] | [8] | [9]

CN1C[C@@H]2[C@H](c3ccccc31)[C@H](CO)N2Cc1ccccc1Cl
inactive: [1] | [2] | [3] | [4] | [5] | [6] 22.5% | [7] | [8] | [9]

Cc1ccc(S(=O)(=O)N[C@@H]2C=C[C@@H](CC(=O)N3CCC(Cc4ccccc4)CC3)O[C@@H]2CO)cc1
inactive: [1] | [2] | [3] | [4] | [5] | [6] -14.5% [at 16 µM, active compounds read low] | [7] | [8] | [9]

C[C@@H]1CCCCO[C@@H](CN(C)C(=O)C2CCCCC2)[C@H](C)CN([C@H](C)CO)C(=O)c2cc(NS(=O)(=O)c3ccc(Cl)cc3)ccc2O1
inactive: [1] | [2] | [3] | [4] | [5] | [6] -13.3% [at 0.5 µM, active compounds read low] | [7] | [8] | [9]

C[C@H](CO)N1C[C@H](C)[C@H](CN(C)Cc2ccc(Cl)c(Cl)c2)OCCCC[C@H](C)Oc2ccc(NC(=O)NC3CCCCC3)cc2C1=O
inactive: [1] | [2] | [3] | [4] | [5] | [6] -2.95% | [7] | [8] | [9]

C[C@@H]1CCCCO[C@@H](CN(C)Cc2ccccc2)[C@H](C)CN([C@H](C)CO)C(=O)c2cc(NC(=O)Nc3ccc(C(F)(F)F)cc3)ccc2O1
inactive: [1] | [2] | [3] | [4] | [5] | [6] -20.2% [at 16 µM, active compounds read low] | [7] | [8]

C[C@@H]1CN([C@@H](C)CO)C(=O)Cc2cc(NC(=O)c3ccncc3)ccc2O[C@@H]1CN(C)Cc1ccc(-c2ccccc2)cc1
inactive: [1] | [2] | [3] | [4] | [5] | [6] 8.74% [at 0.26 µM, active compounds read low] | [7] | [8] | [9]

C[C@H](CO)N1C[C@H](C)[C@@H](CN(C)CC2CCCCC2)Oc2ccc(NC(=O)Nc3ccc4c(c3)OCO4)cc2CC1=O
inactive: [1] | [2] | [3] | [4] | [5] | [6] 15.5% [at 1 µM, active compounds read low] | [7] | [8] | [9]

C[C@H]1CN([C@@H](C)CO)C(=O)c2cccc(NC(=O)Nc3ccc(F)cc3)c2O[C@H]1CN(C)C(=O)Nc1ccc(C(F)(F)F)cc1
inactive: [1] | [2] | [3] | [4] | [5] | [6] 10.2% [at 0.26 µM, active compounds read low] | [7] | [8] | [9]

C[C@@H]1CN([C@H](C)CO)C(=O)Cc2cc(NC(=O)Nc3ccc(F)cc3)ccc2O[C@H]1CN(C)C(=O)Nc1ccc(C(F)(F)F)cc1
inactive: [1] | [2] | [3] | [4] | [5] | [6] -34.3% | [7] | [8] | [9]

C[C@H](O)C#Cc1ccc2c(c1)O[C@H](CN(C)Cc1ccc(-c3ccccc3)cc1)[C@@H](C)CN([C@H](C)CO)S2(=O)=O
inactive: [1] | [2] | [3] | [4] | [5] | [6] 15.2% [at 16 µM, active compounds read low] | [7] | [8] | [9]
